Source: PubChem BioAssay (NCATS)
Inconclusive results are not listed. Entries that show only a call come without a potency. Activity calls are given as the source filed them. The call rests on the fitted dose curve; in most records, active means well fitted activation curve with a large enough effect; inconclusive means small, poorly fitted or top-dose-only effect, or effect the other way; inactive means flat fitted curve, though single readings scatter.

Test: Cellular Toxicity (caspase-3) NIH 3T3 (AID 666);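 further: caspase signal read after 16 h compound exposure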
Conditions: NIH 3T3 caspase-3 activation, apoptosis/toxicity; series mostly up to 92.2 µM
Source text: NIH Chemical Genomics Center [NCGC]
NIH Molecular Libraries Screening Centers Network [MLSCN]
National Institutes of Environmental Health Sciences [NIEHS]
National Toxicology Program [NTP]
We have developed a 1536-well cell-based assay for quantitative high throughput screening (qHTS) against a number of cell lines to determine in vitro caspase 3/7 of small molecules. This particular assay uses the NIH 3T3 cell line which is derived from mouse fibroblasts.
NCGC Assay Protocol Summary:
The Caspase-Glo 3/7 assay (Promega) is a homogeneous method to measure caspase-3 and caspase-7 activities in cultured cells. The quantitation of caspase 3/7 activity is based on the cleavage of a peptide-aminoluciferin substrate. After caspase cleaves the substrate the free aminoluciferin is liberated and serves as the substrate of luciferase, which generates the light. The luminescent signal is proportional to amount of caspase 3/7 activity present.
Using the Caspase-Glo 3/7 assay, the amount of caspase 3/7 activity was measured in the NIH 3T3 cell line with complete culture medium following compound treatment for 16 hours. The assay was performed in opaque white 1536-well plates. In the screen, tamoxifen and doxorubicin were used as positive controls. Library compounds were measured for their ability to cause the activation of caspase 3/7 in the cell line, as reflected by an increase in luminescence signal, in a concentration-dependent manner. Data were normalized to the controls for basal activity (DMSO only) and 100% stimulation (100 uM tamoxifen). AC50 values were determined from concentration-response data modeled with the standard Hill equation.
qHTS protocol for caspase 3/7 assay in NIH 3T3 cells
[Step] [Parameter] [Value] [Description]
1. Reagent; 5 uL; 1000 NIH 3T3 cells/well
2. Time; 5 hr; 37 °C incubation
4. Controls; 23 nL; Tamoxifen 0.23 uM to 100 uM & Doxorubicin 7.0 pM to 100 uM
5. Time; 16 hr; 37 °C incubation
6. Reagent; 5 uL; Caspase-Glo 3/7 reagent
7. Time; 20 min; Room Temperature
8. Detection; Luminescence; Viewlux plate reader
Keywords: caspase 3/7, apoptosis, NIH 3T3 cell line, luminescence, NTPHTS, NTPHTS_NCGC, NIEHS, EPA, DSSTox, MLSMR, MLSCN, NIH Roadmap, qHTS, NCGC
With OCCCCO the Potency was “inactive”. In the case of O=C(O)C(Br)Br, the Potency is reported as “inactive”. For C=CCO, the Potency was “inactive”. In the case of Cc1cc(-c2ccc(N)c(C)c2)ccc1N, the Potency is reported as “inactive”. For Cc1ccc(N)c(N)c1, the Potency was “inactive”. For O=C(Cl)c1ccccc1F, the Potency was “inactive”. In the case of ClCCBr, the Potency is reported as “inactive”. For O=[N+]([O-])c1cccc2c([N+](=O)[O-])cccc12, the Potency was “inactive”. In the case of Nc1ccc(-c2ccccc2)cc1, the Potency is reported as “inactive”. For C=C(C)CCl, the Potency was “inactive”. In the case of c1ccc(N=NNc2ccccc2)cc1, the Potency is reported as “inactive”. With CCCC[N+](=O)[O-] the Potency was “inactive”. For CC(C)(C)OOC(=O)c1ccccc1, the Potency was “inactive”. With CCCCC(=O)Cl the Potency was “inactive”. With Nc1ccc(Cc2ccc(N)c(Cl)c2)cc1Cl the Potency was “inactive”. For c1ccc(NNc2ccccc2)cc1, the Potency was “inactive”. In the case of N#CC(O)c1ccccc1 (stereo not given), the Potency is reported as “inactive”. In the case of O=[N+]([O-])c1ccc(Cl)cc1, the Potency is reported as “inactive”. In the case of N#CCc1ccccc1, the Potency is reported as “inactive”. With C1CC2OC2CC1C1CO1 (stereo not given) the Potency was “inactive”. In the case of c1ccc(P(c2ccccc2)c2ccccc2)cc1, the Potency is reported as “inactive”. For CCN(CC)CCO, the Potency was “inactive”. With Oc1cc(Cl)c(Cl)c(Cl)c1Cl the Potency was “inactive”. With Oc1cccc(Cl)c1Cl the Potency was “inactive”. For CC(Cl)CCl (stereo not given), the Potency was “inactive”. For Brc1cccc(-c2ccccc2)c1, the Potency was “inactive”. For Nc1cc(Cl)ccc1Cl, the Potency was “inactive”. In the case of Cc1ccc(N)c(C)c1, the Potency is reported as “inactive”. With CC(=O)CCC(C)=O the Potency was “inactive”. In the case of CCC[N+](=O)[O-], the Potency is reported as “inactive”. For O=C(O)c1cc(Cl)ccc1Cl, the Potency was “inactive”. With CCN(CC)N=O the Potency was “inactive”. For S=C1NCCN1, the Potency was “inactive”. In the case of CC(C)(C)C(O)(CCc1ccc(Cl)cc1)Cn1cncn1 (stereo not given), the Potency is reported as “inactive”. In the case of CC(C)Br, the Potency is reported as “inactive”. For O=[N+]([O-])c1ccccc1O, the Potency was “inactive”. For CN(C)c1ccc(N)cc1, the Potency was “inactive”. For CC(C)(Cl)[N+](=O)[O-], the Potency was “inactive”. In the case of Clc1ccc(Cl)c(Cl)c1, the Potency is reported as “inactive”. For Clc1cc(Cl)c(Cl)c(Cl)c1, the Potency was “inactive”.
